Measurements published in PubChem BioAssay AID588689 (Southern Research Specialized Biocontainment Screening …, 2011).
The campaign covered roughly 340,000 compounds. About 1,000 (0.29%) were called active. Rule as the data show it: inconclusive = inhibition above about 29% without an active follow-up result; inactive = below that. Not all results are given here. Potency and affinity values are given separately.

Biological target: Genome polyprotein (Dengue virus type 2 (strain 16681-PDK53)) (UniProt P29991)
Test: flavivirus cap methylation enzyme inhibition – biochemical, confirmation dose response, primary screen (AID 588689)
Settings: Dengue-2 NS5 methyltransferase capping enzyme assay, at 25 µM, stronger effect = higher value
[1] = measured here: pilot screen replicate inhibition

Chain of Genome polyprotein (Dengue virus type 2 (strain 16681-PDK53)) (P29991 whole entry, looked up): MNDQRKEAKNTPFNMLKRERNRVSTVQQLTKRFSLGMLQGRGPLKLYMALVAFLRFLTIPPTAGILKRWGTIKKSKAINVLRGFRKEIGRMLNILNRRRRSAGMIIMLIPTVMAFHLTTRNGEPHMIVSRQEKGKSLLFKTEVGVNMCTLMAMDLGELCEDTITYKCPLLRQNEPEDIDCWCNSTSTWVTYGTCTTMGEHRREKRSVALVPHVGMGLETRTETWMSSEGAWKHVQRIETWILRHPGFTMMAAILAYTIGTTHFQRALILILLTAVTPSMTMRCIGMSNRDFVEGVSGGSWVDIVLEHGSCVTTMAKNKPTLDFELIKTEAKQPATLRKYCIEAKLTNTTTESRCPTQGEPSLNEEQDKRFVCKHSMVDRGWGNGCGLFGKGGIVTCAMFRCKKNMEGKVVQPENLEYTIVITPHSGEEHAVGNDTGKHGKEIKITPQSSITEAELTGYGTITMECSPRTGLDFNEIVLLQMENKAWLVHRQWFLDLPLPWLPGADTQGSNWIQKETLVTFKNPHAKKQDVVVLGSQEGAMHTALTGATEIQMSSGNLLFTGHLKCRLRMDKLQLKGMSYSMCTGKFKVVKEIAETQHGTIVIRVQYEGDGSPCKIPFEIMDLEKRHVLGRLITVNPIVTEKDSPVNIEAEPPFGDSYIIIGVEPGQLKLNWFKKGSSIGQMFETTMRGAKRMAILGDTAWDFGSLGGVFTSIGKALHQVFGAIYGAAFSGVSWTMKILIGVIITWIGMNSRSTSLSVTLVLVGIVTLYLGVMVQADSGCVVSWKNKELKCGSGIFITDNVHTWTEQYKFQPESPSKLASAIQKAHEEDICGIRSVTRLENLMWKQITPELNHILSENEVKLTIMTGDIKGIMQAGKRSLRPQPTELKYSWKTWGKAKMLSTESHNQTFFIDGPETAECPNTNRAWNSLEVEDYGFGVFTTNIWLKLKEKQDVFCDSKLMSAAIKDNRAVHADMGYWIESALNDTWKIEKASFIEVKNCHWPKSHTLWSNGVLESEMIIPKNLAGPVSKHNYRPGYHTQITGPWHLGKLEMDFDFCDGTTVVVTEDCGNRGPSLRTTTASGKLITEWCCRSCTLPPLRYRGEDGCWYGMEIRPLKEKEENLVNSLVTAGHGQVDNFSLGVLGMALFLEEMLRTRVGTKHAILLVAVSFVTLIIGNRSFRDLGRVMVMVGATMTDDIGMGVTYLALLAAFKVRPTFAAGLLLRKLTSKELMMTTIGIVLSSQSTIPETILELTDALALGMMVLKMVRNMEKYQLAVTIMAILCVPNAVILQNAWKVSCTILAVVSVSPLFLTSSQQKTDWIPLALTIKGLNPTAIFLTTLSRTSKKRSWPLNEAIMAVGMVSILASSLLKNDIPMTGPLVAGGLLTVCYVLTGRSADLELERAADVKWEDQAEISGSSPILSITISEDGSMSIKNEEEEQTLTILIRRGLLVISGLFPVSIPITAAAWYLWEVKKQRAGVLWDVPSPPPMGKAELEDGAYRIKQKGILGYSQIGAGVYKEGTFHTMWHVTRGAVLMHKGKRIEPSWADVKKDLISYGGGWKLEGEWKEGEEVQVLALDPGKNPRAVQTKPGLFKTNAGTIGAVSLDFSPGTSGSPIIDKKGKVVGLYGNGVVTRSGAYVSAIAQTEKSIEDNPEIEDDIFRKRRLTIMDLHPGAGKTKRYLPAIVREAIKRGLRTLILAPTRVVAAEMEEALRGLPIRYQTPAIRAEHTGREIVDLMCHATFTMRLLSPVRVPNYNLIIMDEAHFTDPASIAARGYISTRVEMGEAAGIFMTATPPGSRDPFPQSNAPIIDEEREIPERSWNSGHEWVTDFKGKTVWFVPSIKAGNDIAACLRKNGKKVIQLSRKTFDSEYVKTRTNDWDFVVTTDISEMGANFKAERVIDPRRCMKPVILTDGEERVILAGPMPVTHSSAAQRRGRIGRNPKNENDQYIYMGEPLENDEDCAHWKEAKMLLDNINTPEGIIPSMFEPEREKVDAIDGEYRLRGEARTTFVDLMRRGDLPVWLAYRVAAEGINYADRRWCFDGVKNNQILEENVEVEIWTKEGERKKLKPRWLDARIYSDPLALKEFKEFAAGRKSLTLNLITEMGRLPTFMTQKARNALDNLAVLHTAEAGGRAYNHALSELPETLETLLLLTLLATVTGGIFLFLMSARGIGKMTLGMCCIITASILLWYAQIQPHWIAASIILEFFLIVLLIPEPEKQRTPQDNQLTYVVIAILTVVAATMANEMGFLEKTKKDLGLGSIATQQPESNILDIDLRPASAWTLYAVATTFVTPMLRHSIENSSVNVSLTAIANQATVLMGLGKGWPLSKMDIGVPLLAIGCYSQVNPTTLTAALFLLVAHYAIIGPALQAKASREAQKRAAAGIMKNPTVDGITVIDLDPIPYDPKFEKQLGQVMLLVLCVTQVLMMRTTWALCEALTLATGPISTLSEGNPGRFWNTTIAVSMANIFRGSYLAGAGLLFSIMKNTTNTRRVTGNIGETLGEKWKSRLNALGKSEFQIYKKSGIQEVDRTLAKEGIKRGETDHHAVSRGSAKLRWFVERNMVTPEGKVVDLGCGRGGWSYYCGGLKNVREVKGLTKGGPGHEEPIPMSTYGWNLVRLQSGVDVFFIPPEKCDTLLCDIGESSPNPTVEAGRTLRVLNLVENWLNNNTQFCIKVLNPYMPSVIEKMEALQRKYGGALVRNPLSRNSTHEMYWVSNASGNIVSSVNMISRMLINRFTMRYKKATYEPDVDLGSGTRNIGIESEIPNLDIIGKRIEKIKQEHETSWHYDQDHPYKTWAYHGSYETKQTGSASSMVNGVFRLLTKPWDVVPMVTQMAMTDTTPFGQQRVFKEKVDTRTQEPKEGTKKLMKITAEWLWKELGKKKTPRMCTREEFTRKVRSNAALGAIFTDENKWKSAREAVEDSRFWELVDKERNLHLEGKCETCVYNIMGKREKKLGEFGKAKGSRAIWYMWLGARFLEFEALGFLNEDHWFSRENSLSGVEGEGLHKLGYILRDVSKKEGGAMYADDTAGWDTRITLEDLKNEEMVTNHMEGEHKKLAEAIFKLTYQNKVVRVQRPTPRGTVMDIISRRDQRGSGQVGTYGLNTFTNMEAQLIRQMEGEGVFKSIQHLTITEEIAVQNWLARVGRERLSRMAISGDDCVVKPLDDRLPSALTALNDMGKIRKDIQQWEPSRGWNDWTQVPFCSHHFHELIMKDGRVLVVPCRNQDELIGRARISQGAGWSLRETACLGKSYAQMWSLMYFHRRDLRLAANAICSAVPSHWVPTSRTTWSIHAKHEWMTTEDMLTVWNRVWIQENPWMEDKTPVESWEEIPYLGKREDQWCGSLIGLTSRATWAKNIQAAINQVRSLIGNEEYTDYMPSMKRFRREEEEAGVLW

Row | Compound | inhibition | inhibition [1]
1 | O=C(c1ccc(CS(=O)c2ccc(F)cc2)o1)N1CCN(C2CCCCC2)CC1 (stereo not given) | -10.8% (inactive) | 
2 | Cc1[nH]c(=O)[nH]c(=O)c1CSc1nnc([C@@H](NC(=O)OC(C)(C)C)C(C)C)o1 | 0.56% (inactive) | 
3 | CC(C)(C)c1ccc(S(=O)(=O)Nc2ccccn2)cc1 | 2.21% (inactive) | 
4 | C/C(=N\NS(=O)(=O)c1ccc(C(C)(C)C)cc1)c1ccccc1 | -0.98% (inactive) | 
5 | Cc1ccc(S(=O)(=O)/N=C2\C=C(Nc3ccc(O)cc3)C(=O)c3ccccc32)cc1 | -0.74% (inactive) | 
6 | COC(=O)C(C(C)=O)C1=C/C(=N\S(=O)(=O)c2ccc(C)cc2)c2ccccc2C1=O (stereo not given) | -8.06% (inactive) | 
7 | O=C(CCN1C(=O)C2CC=CCC2C1=O)Nc1cccc(S(=O)(=O)N2CCCCC2)c1 (stereo not given) | 0% (inactive) | 
8 | NC(=O)CSc1nnc(-c2cccs2)n1-c1ccccc1 | -6.45% (inactive) | 
9 | COCCN(C(=O)COC(=O)CCSc1ccc(F)cc1)c1c(N)n(Cc2ccccc2)c(=O)[nH]c1=O | -5.13% (inactive) | 
10 | COC(=O)C1(C(=O)OC)C(C(=O)c2ccccc2)C1c1ccccc1 (stereo not given) | 5.57% (inactive) | 
11 | COc1cc(SC)ccc1C(=O)Nc1cccc(S(=O)(=O)NC2=NCCCCC2)c1 | -1.45% (inactive) | 
12 | CCCNC(=O)c1ccc2nc(-c3ccccc3)c(-c3ccccc3)nc2c1 | -0.8% (inactive) | 
13 | COc1ccc2nc3c(nc2c1)CCCC3 | -8.49% (inactive) | 
14 | CCc1nc2ccc(C(=O)NCCc3ccco3)cc2nc1CC | -11.5% (inactive) | 
15 | O=C(Nc1ccc(N2CCOCC2)cc1)c1ccc2nc(-c3ccco3)c(-c3ccco3)nc2c1 | 3.24% (inactive) | 
16 | O=C(Nc1cccc(C(F)(F)F)c1)c1ccc2nc(-c3ccco3)c(-c3ccco3)nc2c1 | 21.6% (inactive) | 
17 | COCCNC(=O)Nc1ccc2nc(-c3cccs3)c(-c3cccs3)nc2c1 | -17.7% (inactive) | 
18 | COc1ccc2nc3ccccc3nc2c1 | 18.8% (inactive) | 
19 | O=C(Nc1ccc(N2CCOCC2)cc1)Nc1ccc2nc(-c3ccco3)c(-c3ccco3)nc2c1 | 13.6% (inactive) | 

Row | Compound | inhibition | inhibition [1]
20 | Cc1ccccc1NC(=O)Cc1cccs1 | -7.91% (inactive) | -5.49%
21 | COc1cc2c(cc1OC)CC(C(=O)NCc1ccccc1)NC2 (stereo not given) | -4.57% (inactive) | 
22 | O=C(C1CCCN(S(=O)(=O)c2ccccc2)C1)N1CCN(c2ccccc2)CC1 (stereo not given) | -6.74% (inactive) | 
23 | CCN(CC)C(=O)C1CCCN(C(=O)Nc2ccccc2)C1 (stereo not given) | -0.8% (inactive) | 
24 | CN(/N=C/c1ccc2c(c1)OCO2)c1ccccc1 | -8.15% (inactive) | 
25 | COc1cccc(-c2ncc3ccccc3c2COC(=O)c2cccs2)c1 | -7.94% (inactive) | 
26 | O=C(c1ccco1)N1CCN(S(=O)(=O)c2cccc(C(F)(F)F)c2)CC1 | 0% (inactive) | 
27 | Cc1nc2ccc(C(=O)O)cc2nc1C | -2.96% (inactive) | 
28 | O=C(c1ccc2nc(-c3ccco3)c(-c3ccco3)nc2c1)N1CCN(c2ccccc2)CC1 | 0% (inactive) | 
29 | O=C(O)c1ccc2nc(-c3ccccc3)c(-c3ccccc3)nc2c1 | -2.57% (inactive) | 
30 | CCc1nc2ccc(C(=O)NCc3ccco3)cc2nc1CC | -6.11% (inactive) | 
31 | O=C(NCCc1ccccc1)c1ccc2nccnc2c1 | 0% (inactive) | 
32 | O=C(Nc1ccccc1)c1ccc2nc(-c3ccco3)c(-c3ccco3)nc2c1 | 44.6% (inactive) | 
33 | COc1ccc(-c2nc3ccc(C(=O)NCCCN4CCOCC4)cc3nc2-c2ccc(OC)cc2)cc1 | -9.54% (inactive) | 
34 | O=C(c1ccccc1)c1ccc2nc(-c3ccco3)c(-c3ccco3)nc2c1 | 51.1% (inactive) | 
35 | Cc1ccc(NC2CCCN(C(=O)c3cn4cc(Cl)ccc4n3)C2)cc1C (stereo not given) | 3.88% (inactive) | 
36 | COc1ccccc1N1CCN(CC(=O)Nc2ccc(CN3CCCCC3)cc2)CC1 | -7.05% (inactive) | 
37 | CC1=C(C#N)C(c2ccc(O)cc2)C2=C(CCCC2=O)N1 (stereo not given) | 0% (inactive) | 
38 | COc1ccc2cc(C3(C)NC(=O)N(CC(=O)NCCC4=CCCCC4)C3=O)ccc2c1 (stereo not given) | -6.89% (inactive) | -2.13%

Row | Compound | inhibition | inhibition [1]
39 | Cc1cc(C)cc(NC(=S)NC2CC3CCCC(C2)N3C2CC2)c1 (stereo not given) | -10.8% (inactive) | 
40 | Cc1cc(C(F)(F)F)nn1CC(=O)N1CCOCC1 | -2.05% (inactive) | 
41 | O=C(CN1C(=O)CNC1=O)Nc1cccc(C(F)(F)F)c1 | -1.61% (inactive) | 
42 | CC(=O)N1C(=S)NC(=O)/C1=C1/C(=O)N(CC(=O)Nc2cccc(C)c2)c2ccccc21 | -2.91% (inactive) | 
43 | Cc1cccc(NC(=O)CN2C(=O)/C(=C3\SC(=S)N(CC4CCCO4)C3=O)c3ccccc32)c1 (stereo not given) | -5.35% (inactive) | 
44 | COc1ccc(NC(=O)CN2C(=O)/C(=C3\SC(=S)N(CCC(=O)O)C3=O)c3ccccc32)cc1 | 2.68% (inactive) | 
45 | CCN1C(=O)C(=O)N(CC(=O)Nc2cccc(C(F)(F)F)c2)C1=O | 6.2% (inactive) | 
46 | O=C(CN1C(=O)/C(=C2\SC(=S)N(C3CCS(=O)(=O)C3)C2=O)c2ccccc21)Nc1ccccc1 (stereo not given) | -1.82% (inactive) | 
47 | CCO[C@H]1OC(C(=O)O)=C[C@@H](c2cn(C(C)=O)c3ccccc23)[C@@H]1CCCO | -0.8% (inactive) | 
48 | Cc1ccccc1C(=O)NCCNC(=O)c1ccccn1 | 4.99% (inactive) | 
49 | O=C(CSc1ccc(F)cc1)Nc1ccc(N2CCOCC2)c(Cl)c1 | -4.54% (inactive) | 
50 | CC(=O)N1CCN(CC(=O)Nc2ccccc2C(=O)NCc2ccc(C)cc2)CC1 | -0.89% (inactive) | 
51 | Cc1ccc(OCC(=O)OCC(=O)Nc2ccc3c(c2)OCO3)cc1C | -3.82% (inactive) | 
52 | Cc1cc(C(=O)OCC(=O)NCc2ccc(Cl)cc2Cl)c(C)o1 | -0.73% (inactive) | 
53 | Clc1ccc(CN2CCSCC2)c(Cl)c1 | -3.29% (inactive) | 2.1%
54 | C=C(C)c1cccc(C(C)(C)NC(=O)N2CCCC(C)C2)c1 (stereo not given) | -4.84% (inactive) | 
55 | Cc1cc(=O)[nH]c(N/N=C/c2cc(C)n(CC(F)(F)F)c2C)n1 | 1.74% (inactive) | 
56 | CC1CCN(C(=S)c2cn(Cc3ccc(F)cc3)c3ccccc23)CC1 | -6.61% (inactive) | 
57 | COCCN(C(=O)c1csnn1)C(C(=O)NC(C)(C)C)c1cccc(OC)c1 (stereo not given) | 0% (inactive) | 
